# Assay results published in the supplement of paper PMC12067926.
# A number with no mark means an inactive call.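 Rule for the calls: active = growth AUC significantly below the DMSO wells by Dunnett test; inactive = the rest.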
# Experiments:
# Assay in all cases: relative growth (AUC of 72 h growth curve relative to DMSO control, dAUC) (ratio); higher = more growth (less inhibition), active = hit call of the paper
# Details in all cases: 20 µM
# [1] = compound: C=CCOC(Cn1ccnc1)c1ccc(Cl)cc1Cl
# How it was run: (§1)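 For relative growth (dAUC), the spline-integrated area under the growth curve was divided by the mean of the DMSO controls. Results were averaged over three biological replicates. Each replicate used a 1:100 dilution, into 96-well plates holding each chemical at 20 µM (1% DMSO), of isolates from Icelandic stream sediments and Silwood Park soil or whole sediment communities that had been grown to carrying capacity in Luria–Bertani medium. Plates were shaken briefly before each hourly A600 reading over 72 h.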
# [2] = compound: CC(=O)CC(c1ccccc1)c1c(O)c2ccccc2oc1=O
# How it was run: as §1
# [3] = compound: CC1COc2ccccc2N1C(=O)C(Cl)Cl
# How it was run: as §1
# [4] = compound: CCCCC(CC)CN1C(=O)[C@@H]2[C@H](C1=O)[C@@H]1C=C[C@H]2C1 (mixture of isomers)
# How it was run: as §1
# [5] = compound: CCCCCCCCc1c(CC)nc2ncnn2c1N
# How it was run: as §1
# [6] = compound: CCCCOCCOCCOCc1cc2c(cc1CCC)OCO2
# How it was run: as §1
# [7] = compound: CCCOC(=O)NCCCN(C)C
# How it was run: as §1
# [8] = compound: COC(=O)c1csc(C)c1S(=O)(=O)NC(=O)n1nc(OC)n(C)c1=O
# How it was run: as §1
# [9] = compound: Cc1ccc(C(C)NC(=O)[C@@H](NC(=O)OC(C)C)C(C)C)cc1
# How it was run: as §1
# [10] = compound: Cc1nn(C)c(Oc2ccccc2)c1/C=N/OCc1ccc(C(=O)OC(C)(C)C)cc1
# How it was run: as §1
# [11] = compound: Cn1cc(C(=O)Nc2ccc(F)cc2-c2ccc(Cl)c(Cl)c2)c(C(F)F)n1
# How it was run: as §1
# [12] = compound: Cn1cc(C(=O)Nc2ccccc2-c2cc(F)c(F)c(F)c2)c(C(F)F)n1
# How it was run: as §1
# [13] = compound: O=C(NCc1ncc(C(F)(F)F)cc1Cl)c1c(Cl)cccc1Cl
# How it was run: as §1
# [14] = compound: Oc1c(Cl)cc(Cl)c(Cl)c1Cc1c(O)c(Cl)cc(Cl)c1Cl
# How it was run: as §1
# [15] = compound: S=C([S-])NCCNC(=S)[S-].S=C([S-])NCCNC(=S)[S-].[Mn+2].[Zn+2]
# How it was run: as §1
# [16] = compound: c1ccc2[nH]c(-c3cscn3)nc2c1
# How it was run: as §1
Target,relative growth [1],relative growth [2],relative growth [3],relative growth [4],relative growth [5],relative growth [6],relative growth [7],relative growth [8],relative growth [9],relative growth [10],relative growth [11],relative growth [12],relative growth [13],relative growth [14],relative growth [15],relative growth [16]
Community 7,0.922,1.03,0.994,0.872,1.03,1.04,1.12,1.02,1.08,1,1.06,1.05,1.07,0.468,1.12,1.03
Community 9,0.764,0.985,1.02,0.846,1.02,0.906,1,1.1,0.905,0.906,0.839,1.05,1.03,0.306 (active),1.03,0.911
Serratia 1 (Serratia sp. 2015-2462-01),0.919,0.952,0.946,0.932,0.971,0.954,0.979,0.99,0.955,0.973,0.949,1.02,0.994,0.00199 (active),1.06,0.982
Pseudomonas 6 (Pseudomonas sp.),0.901,1.13,1.09,1.1,0.937,1.14,0.948,1.09,1.12,1.09,0.974,1.04,1.05,0.0758 (active),0.926,0.884
Arthrobacter 1 (Arthrobacter humicola),0.626 (active),1.01,0.901,0.835,0.931,1.01,1.04,1.12,0.932,1.26,0.846,0.99,0.993,0.00912 (active),0.994,0.932
Aeromonas 2 (Aeromonas sobria),0.874,0.948,0.962,0.971,0.986,0.986,0.999,1.01,0.993,1.03,0.936,0.987,0.974,0.00514 (active),0.907,0.973
Pseudomonas 3 (Pseudomonas mandelii),1.01,1.06,1.07,1.05,0.984,1.04,1.04,1.04,1.08,1.09,1.03,1,0.984,0.00168 (active),0.907,0.96
Community 8,0.913,1.03,1.03,0.989,1.07,0.957,1.03,1.01,0.972,1.01,0.943,1.04,1.02,0.806,1.13,0.998
Community 10,0.783,0.872,0.795,0.665,0.99,0.777,1.02,0.965,0.84,0.714,0.742,1.03,0.996,0.51 (active),1.11,1.16
Flavobacterium 2 (Flavobacterium succinicans),0.489 (active),0.983,0.926,0.916,0.961,0.976,1.03,1,0.933,0.952,0.849,0.962,0.966,0.0105 (active),1.13,1.03
Neobacillus 1 (Neobacillus soli),0.996,0.98,0.978,0.974,0.944,1.04,1.01,1.07,0.946,0.942,0.848,1.02,1,0.507 (active),1.06,0.976
Prolinoborus 1 (Prolinoborus fasciculus),0.664 (active),0.986,0.921,0.937,0.883,0.915,1.04,1.02,1.02,0.945,0.947,1.01,0.999,0.0191 (active),0.861,0.964
Pseudomonas 5 (Pseudomonas baetica),0.962,1.03,1.08,0.989,1,1.01,0.994,1.04,1.02,1.05,0.995,1.05,1.05,0.501 (active),1.03,0.951
Pseudomonas 1 (Pseudomonas baetica),1.01,1.09,1.04,1.13,0.923,1.04,0.968,1.1,1.06,1.14,1.15,0.984,1.04,0.559 (active),0.921,0.944
